PKA-R1A activ: activates the PKA-R1A holoenzyme complex; PKA-R1A dissociation, Cy5-IP20 fluorescence polarization; scaled: DMSO 0%, 113 µM cGMP 100%; activation, % at 11.4 µM; actives 0.083% (n = 340,000); AID 504707;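 active = percent activation above the mean of all tested compounds plus 3 SD, cut at about 19% in these data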;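 note: higher means more PKAc released from R1A so a rise in polarization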
PKA-R2B activ: activators of human PKA-R2B complex; activation, % at 11.4 µM; PKA-R2B holoenzyme dissociation, Cy5-IP20 fluorescence polarization; R2B truncated from residue 108, S112A mutant; 0% DMSO only, 100% 113 µM cGMP; actives 0.079% (n = 340,000);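 active = activation above a cutoff set at the mean over all compounds plus 3 SD, cut at about 18% in these data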;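 note: higher means more holoenzyme dissociation and a rise in polarization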
Target sequence (P31323 whole entry, looked up, other chains not shown, the tested form may be a part): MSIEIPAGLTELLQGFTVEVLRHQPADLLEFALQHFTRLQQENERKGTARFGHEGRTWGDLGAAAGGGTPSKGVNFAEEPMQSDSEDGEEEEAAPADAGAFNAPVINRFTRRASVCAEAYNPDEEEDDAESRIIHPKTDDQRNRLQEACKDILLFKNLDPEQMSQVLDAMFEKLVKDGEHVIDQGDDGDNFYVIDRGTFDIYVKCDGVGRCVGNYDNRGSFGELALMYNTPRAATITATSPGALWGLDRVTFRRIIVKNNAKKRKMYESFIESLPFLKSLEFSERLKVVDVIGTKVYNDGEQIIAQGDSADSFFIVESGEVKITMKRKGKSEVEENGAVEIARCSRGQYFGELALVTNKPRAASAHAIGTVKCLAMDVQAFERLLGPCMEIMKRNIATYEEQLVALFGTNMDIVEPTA
ANO1 activ: activates or potentiates the mouse TMEM16A chloride channel; Q8BHY3; B-score at 10 µM; HEK293 TMEM16A/YFP-H148Q/I152L, iodide quench fluorescence; active compounds read low; actives 0.3% (n = 340,000);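 active = fluorescence-ratio B-score plate-corrected deviation score at least 3 library SD below zero, with starting fluorescence score within 5 deviations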;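 note: channel opened by trigger with iodide after compound preincubation; score built on the fluorescence ratio of max minus min over baseline; more negative score means more quench and so TMEM16A activation or potentiation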
CHT PAM: human CHT allosteric activation; Q9GZV3; B-score at 10 µM; CHT-expressing cells, membrane potential dye, choline EC20; active compounds read high; LV-AA mutant CHT in HEK293 cells; actives 0.49% (n = 310,000);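 active = initial fluorescence not abnormally high and integrated response B-score, plate-corrected, over 3 SD above library mean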
CHT block: inhibitors of human choline transporter CHT; Q9GZV3; CHT-expressing cells, membrane potential dye, choline response; active compounds read low; B-score at 10 µM; actives 0.86% (n = 310,000); AID 488975;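 active = B-score over 3 SD under the library average, and starting fluorescence ratio not unusually high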;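 note: choline stimulus applied at its EC90 after an EC20 pre-addition; B-score computed on integrated fluorescence ratio after choline addition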
ANO1 block: mouse TMEM16A channel inhibition, primary screen; HEK293 TMEM16A/YFP iodide influx fluorescence, ionomycin; actives 1.2% (n = 310,000); normalized B-score (activity score, 25-100; higher = stronger inhibition) at 10 µM;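 active = ratio plate-corrected score three or more library SD toward inhibition, starting fluorescence score within five deviations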;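 note: score derived from kinetic fluorescence span divided by baseline fluorescence per well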
TMEM16A reconf: reconfirmed blocker of mouse TMEM16A calcium-activated chloride channel | shares compounds with ANO1 block | HEK293 TMEM16A/YFP-H148Q, iodide quench fluorescence; ionomycin added to raise cell calcium | inhibition, % at 10 µM | actives 39% (n = 2,300);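 active = mean duplicate percent inhibition, scaled so buffer wells are 0 and the reference blocker 100, over three buffer SD above buffer mean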
TMEM16A Ca cntr: counter-screen for TMEM16A inhibitors: effect on calcium mobilization | actives 2% (n = 2,300) | shares compounds with ANO1 block | TMEM16A/YFP HEK293, Fluo4 calcium mobilization | calcium response (% of ionomycin), % at 10 µM;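 active = duplicate-averaged calcium signal over 20% of the ionomycin maximum, relative to buffer baseline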;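 note: each well's signal is peak minus trough fluorescence divided by its pre-addition baseline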
YFP-HEK293 quench: parental YFP-HEK293 iodide quench counter-screen activity | shares compounds with ANO1 block | ionomycin | YFP ratio F(max-min)/F0 at 10 µM | 2,300 tested, under 10 active | AID 652233;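 active = yellow fluorescent protein signal ratio exceeding the buffer control mean by over 5 SD of those controls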;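 note: ratio is mean of duplicate wells from kinetic YFP trace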
ClC-1 inh: blocks the rat ClC-1 voltage-dependent chloride channel | shares compounds with ANO1 block | CHO ClC-1-YFP, iodide influx fluorescence quench; iodide control reads 0, buffer control 100 | ratio percent, % at 10 µM | 2,300 tested, under 10 active | AID 652236;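 active = duplicate-mean ratio percent above the mean of iodide-only control wells, which defines zero, plus 5 of their SD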;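 note: higher percent means stronger block of ClC-1 iodide influx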
Numbers stand for hits; 0 = inactive; - = not tested or not shown. Shown are actives, neighbours in structure and some others; about 2.5% of the full set was active somewhere.

SMILES	PKA-R1A activ	PKA-R2B activ	ANO1 activ	CHT PAM	CHT block	ANO1 block	TMEM16A reconf	TMEM16A Ca cntr	YFP-HEK293 quench	ClC-1 inh
Cc1nc(C)c(-c2csc(Nc3ccc(F)cc3)n2)s1	0	0	0	0	0	25	21%	0	0	0
COC(=O)C1CCN(S(=O)(=O)c2ccc(OC)cc2)CC1	0	0	0	0	0	100	0	0	0	0
Cc1cc(=O)n2c3ccccc3n(CC(O)CN3CCOCC3)c2c1C#N (configuration not stated)	0	0	0	0	0	0	-	-	-	-
COc1cc(C(=O)Nc2ccc3c(c2)ncn3C)cc(OC)c1OC	0	0	0	0	0	0	-	-	-	-
COc1ccc(Cn2c(CCC(=O)Nc3ccc(CC#N)cc3)nc3cccnc32)cc1	0	0	0	0	0	25	0	0	0	0
COC(=O)CCC(=O)N1CCC(Oc2cccc(C(=O)NCc3ccccn3)c2)CC1	0	0	-	-	-	-	-	-	-	-
O=C(CSc1nc2ccccc2o1)Nc1ccc(N2CCOCC2)c(Cl)c1	0	0	0	0	0	100	24.0%	0	0	0
COc1cc(CN(C(=O)c2cccs2)C2CCS(=O)(=O)C2)cc(OC)c1OC (configuration not stated)	0	0	0	0	0	0	-	-	-	-
CC(=O)NCCC(Cc1ccccc1)c1ccco1 (configuration not stated)	0	0	0	0	0	100	0	0	0	0
O=C(Nc1ccc2c(c1)OCCO2)C1CCC1	0	0	0	0	0	100	0	0	0	0
CCCCN(C)C(=O)Cn1nc(Cc2ccncc2)c2ccccc2c1=O	0	0	0	0	0	0	-	-	-	-
CCC(=O)OCC(=O)Nc1ncc(C(F)(F)F)cc1Cl	0	0	0	0	0	0	-	-	-	-
O=C(OCc1csc(-c2ccccc2)n1)c1ccc(O)cc1	0	0	0	0	0	100	0	0	0	0
COc1ccc(-c2csc(/C(C#N)=C\c3ccc(OC)c([N+](=O)[O-])c3)n2)cc1	0	0	0	0	0	0	-	-	-	-
Cc1ccc(N(CC(=O)NCc2ccco2)C(=O)CNS(=O)(=O)c2ccccc2)c(C)c1	0	0	0	0	0	0	-	-	-	-
O=C(Cn1c(-c2ccccc2)c[n+]2ccsc12)c1ccccc1	0	0	0	0	0	0	-	-	-	-
Cc1nc(NC2=NCN(Cc3cccnc3)CN2)nc2ccccc12	0	0	0	-	-	-	-	-	-	-
COc1ccccc1CN=Cc1[nH]c2ccc(Br)c(Cl)c2c1O	0	0	0	0	0	0	16%	0	0	0
Fc1ccc(NC(=S)Nc2ccc(Cl)cc2Cl)cc1	-	-	-	0	0	100	19.5%	0	0	0
O=C(Nc1ccc(OCC(F)(F)C(F)F)c(C(F)(F)F)c1)c1ccccc1O	0	0	0	0	0	100	0	0	0	0
Cc1ccccc1OCC(=O)N/N=C/c1cc2ccccc2nc1Cl	0	0	0	0	0	25	20%	0	0	0
c1ccc2c(N3CCCCC3)ncnc2c1	0	0	0	0	0	0	-	-	-	-
Cc1cc(C(=O)COc2cccnc2[N+](=O)[O-])c(C)n1Cc1cccs1	0	0	0	0	0	0	-	-	-	-

Source: PubChem BioAssay
